Data on 18 molecules can be found in PubChem BioAssay (Tox21).

Test [1] is described as follows: qHTS assay to identify small molecule antagonists of the thyroid receptor (TR) signaling pathway - cell viability counter screen (AID 743064). Also: nearly all actives have a fitted effect of over 50% in size. Also: potency is read from the fitted curve at half-maximal effect. A digest of the protocol:
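GH3.TRE-Luc rat pituitary cells dosed after 4 hr plating, co-stimulated with T3 at 1 nM final, incubated 23.5 h at 37 C. Viability measured in the same wells by CellTiter-Fluor fluorescence after 30 min further at 37 C.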
For orientation: In qHTS, concentration-response curves come from the screen itself.

Test [2] is described as follows: qHTS assay to identify small molecule antagonists of the thyroid receptor (TR) signaling pathway (AID 743065). Also: nearly all actives have a fitted effect of over 55% in size. Also: potency is read from the fitted curve at half-maximal effect. A digest of the protocol:
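GH3.TRE-Luc rat pituitary cells carrying two TR response elements driving luciferase were plated for 4 h, given compound plus 1 nM T3 (final), and incubated 23.5 h at 37 C. ONE-Glo luminescence measured reporter inhibition; CellTiter-Fluor fluorescence tracked cytotoxicity.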

In test [3] the test system is thyroid hormone receptor (rat, GH3 cells). In words: qHTS assay to identify small molecule agonists of the thyroid receptor (TR) signaling pathway (AID 743066; calls by dose curve).
Test [4] is described as follows: qHTS assay to identify small molecule antagonists of the estrogen receptor alpha (ER-alpha) signaling pathway - cell viability counter screen (AID 743074; calls by dose curve; also: nearly all actives have a fitted effect of over 45% in size).
A short description of test [5]: qHTS assay to identify small molecule antagonists of the estrogen receptor alpha (ER-alpha) signaling pathway using the BG1 cell line - cell viability counter screen (AID 743081).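 Also: compound given together with 17beta-estradiol as the ER stimulus; series mostly up to about 70 µM; nearly all actives have a fitted effect of over 45% in size.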
The target in the next test is Aromatase (Homo sapiens) (UniProt P11511). Kind of test: qHTS assay to identify aromatase inhibitors (AID 743083). Also: nearly all actives have a fitted effect of over 55% in size. Also: potency is read from the fitted curve at half-maximal effect.
Chain of Aromatase (Homo sapiens) (P11511 whole entry, looked up): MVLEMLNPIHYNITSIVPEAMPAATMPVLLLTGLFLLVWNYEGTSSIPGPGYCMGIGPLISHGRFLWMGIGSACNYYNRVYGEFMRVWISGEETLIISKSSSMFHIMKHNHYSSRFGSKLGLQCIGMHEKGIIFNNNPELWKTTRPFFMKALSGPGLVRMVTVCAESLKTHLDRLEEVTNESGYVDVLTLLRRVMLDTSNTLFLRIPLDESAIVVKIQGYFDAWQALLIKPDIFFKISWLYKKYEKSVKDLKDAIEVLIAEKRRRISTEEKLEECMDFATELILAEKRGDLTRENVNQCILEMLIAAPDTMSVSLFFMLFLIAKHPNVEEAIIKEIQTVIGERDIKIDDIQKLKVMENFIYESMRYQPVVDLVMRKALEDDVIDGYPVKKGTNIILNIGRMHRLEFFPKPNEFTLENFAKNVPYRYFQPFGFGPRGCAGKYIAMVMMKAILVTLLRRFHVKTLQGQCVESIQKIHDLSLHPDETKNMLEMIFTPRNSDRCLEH
Test [6] has as its target Estrogen receptor (Homo sapiens) (UniProt P03372). Kind of test: qHTS assay to identify small molecule agonists of the estrogen receptor alpha (ER-alpha) signaling pathway (AID 743075; calls by dose curve).
Test [7] has the same target. Kind of test: qHTS assay to identify small molecule agonists of the estrogen receptor alpha (ER-alpha) signaling pathway using the BG1 cell line (AID 743079). Also: nearly all actives have a fitted effect of over 20% in size.
Test [8] in a line: qHTS assay to identify small molecule antagonists of the estrogen receptor alpha (ER-alpha) signaling pathway using the BG1 cell line (AID 743080; calls by dose curve;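 also: BG1 cells stimulated with 17beta-estradiol alongside compound; series mostly up to about 70 µM; nearly all actives have a fitted effect of over 25% in size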). The essentials: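 Readout is ONE-Glo luminescence, taken 30 min at room temperature after reagent addition, preceded by a CellTiter-Fluor viability read; BG1-Luc-4E2 cells had received compound and 17beta-estradiol for 21.5 h at 37 C.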

In test [9] the target is Estrogen receptor (Homo sapiens) (UniProt P03372). Kind of test: qHTS assay to identify small molecule antagonists of the estrogen receptor alpha (ER-alpha) signaling pathway (AID 743069; active = well fitted curve in the direction sought with a large enough effect in the signal ratio in the repeat runs, not every such curve was filed as active; the % refers to the signal ratio). The essentials: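 HEK293 cells stably carrying an ER-alpha-UAS-bla beta-lactamase reporter were pre-cultured overnight in 2% charcoal-stripped FBS medium. Test compounds in DMSO were added together with 17beta-estradiol for 18 hr at 37C. Read-out was fluorescence after 2 hr with LiveBLAzer B/G FRET substrate at room temperature.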
Chain of Estrogen receptor (Homo sapiens) (P03372 whole entry, looked up): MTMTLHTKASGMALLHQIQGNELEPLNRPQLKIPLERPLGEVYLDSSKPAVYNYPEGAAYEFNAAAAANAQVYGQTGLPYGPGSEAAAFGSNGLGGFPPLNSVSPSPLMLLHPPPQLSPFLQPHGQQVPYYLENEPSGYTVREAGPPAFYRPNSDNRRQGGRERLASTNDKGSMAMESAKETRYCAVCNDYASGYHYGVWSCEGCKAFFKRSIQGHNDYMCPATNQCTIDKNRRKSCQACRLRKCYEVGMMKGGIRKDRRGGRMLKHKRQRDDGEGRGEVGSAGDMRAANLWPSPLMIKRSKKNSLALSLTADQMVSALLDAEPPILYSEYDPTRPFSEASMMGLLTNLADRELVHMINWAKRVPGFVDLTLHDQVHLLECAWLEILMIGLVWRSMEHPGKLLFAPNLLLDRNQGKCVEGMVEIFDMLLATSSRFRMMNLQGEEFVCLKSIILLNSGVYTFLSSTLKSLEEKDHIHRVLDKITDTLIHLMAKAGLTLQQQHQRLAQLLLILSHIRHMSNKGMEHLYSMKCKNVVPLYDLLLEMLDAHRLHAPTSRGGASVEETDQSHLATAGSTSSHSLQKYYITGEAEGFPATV

Records with an inconclusive call do not appear. Activity calls are given as the source filed them. Unless noted, calls follow the shape of the dose curve; as a rule, active = well fitted curve in the direction sought with a large enough effect in the repeat runs; inconclusive = weak or mixed curves; inactive = no such curve, though single readings can be large; an effect the other way counts as inactive or inconclusive.

With `O=C(O)c1ccccc1Cl`, the Potency entry (in test [1]; in test [2]; in test [3]; in test [4]; in test [5]; in the test with Aromatase (Homo sapiens)) was “inactive” throughout.

As to `CC/C=C\CCOC(=O)CC`, the Potency entry (in [1]; in test [2]; in [3]; in [4]; in test [5]; with Aromatase (Homo sapiens)) was “inactive” in each case.

As to `C=CCOC(=O)CCC1CCCCC1`, the Potency result (in [1]; in test [2]; in test [3]; in test [4]; in [5]; with Aromatase (Homo sapiens)) was “inactive” throughout.

For the molecule `CC(C)(O)c1ccc(CNC(=O)c2cccnc2Oc2ccc(F)cc2)cc1`, the Potency entry in test [1], in test [2], in test [3], in test [4] and in test [5] was “inactive” throughout.

On to `C[C@H]1C[C@H]2[C@@H]3CCC4=CC(=O)C=C[C@]4(C)[C@@]3(Cl)[C@@H](O)C[C@]2(C)[C@@]1(O)C(=O)CO`, for which the Potency entry in test [1], in [2], in [3], in [4], in [6] and in test [7] was “inactive” in each case. Moreover, the Potency entry (in test [5]; in the test with Aromatase (Homo sapiens)) was “inactive” in each case.

`O=C(O)c1nc(Cl)c(Cl)c(Cl)c1Cl`: the Potency entry in [1], in test [2], in test [3], in test [4] and in test [5] was “inactive” in each case.

As to `CN(C)c1ccc(C(c2ccccc2)c2ccc(N(C)C)cc2)cc1`, the Potency result (in test [1]; in test [3]; in test [4]; in [5]; with Aromatase (Homo sapiens)) was “inactive” throughout. The Potency in test [2] was 24.3 µM (active).

`CCOC(=O)COC(=O)c1cc(Oc2ccc(C(F)(F)F)cc2Cl)ccc1[N+](=O)[O-]`: the Potency entry in [1], in test [2], in test [3], in test [4] and in test [5] was “inactive” throughout.

For `CC(C)(C)OCC1CO1` (stereo not drawn), the Potency result in test [1], in [2], in [3], in test [4] and in test [5] was “inactive” in each case.

On to `CC1CCC(=O)C1=O` (stereo not drawn), for which the Potency entry in [1], in [2], in test [3], in test [4], in test [6] and in test [7] was “inactive” each time. The Potency entry (in [8]; in test [5]; with Aromatase (Homo sapiens)) was “inactive” each time.

As to `COC(=O)C1=C(C)NC(COC(N)=O)=C(C(=O)OC(C)C)C1c1cccc(Cl)c1Cl` (stereo not drawn), the Potency in test [1] was 26.6 µM (active); in test [2], 16.8 µM (active); with Aromatase (Homo sapiens) it was 29.8 µM (active). The Potency entry in test [4], in test [7] and in test [8] was “inactive” in each case.

Consider `CCCCCCCCCCO[C@@H]1O[C@H](CO)[C@@H](O)[C@H](O)[C@H]1O`, for which the Potency entry in [1], in test [3], in test [9], in test [4], in [6] and in [7] was “inactive” each time. In addition, the Potency entry (in [8]; in [5]; with Aromatase (Homo sapiens)) was “inactive” in each case.

For `CCCOC(C(=O)OC1CCN(C)CC1)(c1ccccc1)c1ccccc1`, the results for the Potency in test [1] and in test [2] were 18.8 µM (active) and 26.6 µM (active), respectively. Besides, the Potency result (in [9]; in test [4]; in [6]; in [7]; in test [8]; with Aromatase (Homo sapiens)) was “inactive” each time.

Consider `CCCCc1nc2cccnc2n1Cc1ccc(-c2ccccc2-c2nnn[nH]2)cc1`, for which the Potency in [1] was 54.5 µM (active). Besides, the Potency result in [2], in [3], in [6], in [7], in test [8] and in test [5] was “inactive” each time. In the test with Aromatase (Homo sapiens), the Potency entry was “inactive”.

As to `CCC(CC)Nc1ccc(C)c(C)c1`, the Potency entry in test [1], in test [3], in test [9], in test [4], in test [6] and in test [7] was “inactive” each time. Moreover, the Potency result (in [8]; in test [5]; in the test with Aromatase (Homo sapiens)) was “inactive” each time.

As for `NC(=O)C(c1ccccc1)(c1ccccc1)[C@@H]1CCN(CCc2ccc3c(c2)CCO3)C1`, the values for the Potency in test [1] and in test [2] were 6.68 µM (active) and 26.6 µM (active), respectively. For the same molecule, the Potency entry in [9], in [4], in [6], in [7], in test [8] and in [5] was “inactive” throughout. Moreover, the Potency result in the test with Aromatase (Homo sapiens) was “inactive”.

As to `CCOc1ccc(N=Nc2ccc(/C=C/c3ccc(N=Nc4ccc(OCC)cc4)cc3S(=O)(=O)O)c(S(=O)(=O)O)c2)cc1`, the Potency in test [1] and in [2] was 47.8 µM (active) each time. Besides, the Potency result (in test [3]; in [4]; in the test with Aromatase (Homo sapiens)) was “inactive” in each case.

Consider `CC(=O)c1ccc2c(c1)N(CCCN(C)C)c1ccccc1S2`, for which the Potency in test [1] and in test [2] was 10.1 µM (active) each time. Also, the Potency result in test [9], in test [4], in [6], in test [7], in test [8] and in test [5] was “inactive” in each case.
